# Reference: PubChem BioAssay
# Records with an inconclusive call do not appear. For part of these data: Measured potencies and affinities stand elsewhere. Activity calls are given as the source filed them. Unless noted, the rule behind the calls is not given here.
# Assays:
# [1] = blockers of polyQ-driven CASP3 activation – cell-based (AID 1583); details: polyglutamine-induced caspase-3 activation, cell assay; stronger effect = higher value;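 tested at 10 µM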
# [2] = yeast 75Q aggregation reduction – 75Q-TubU reporter (AID 1593); details: Yeast 75Q polyglutamine aggregation reporter
# [3] = restoration of touch response, mutant HTT neurons – whole organism, C. elegans mechanosensory neurons, N-terminal huntingtin (AID 1599); details: C. elegans polyQ-huntingtin mechanosensory neurons, stronger effect = higher value
# [4] = blockers of cytochrome c efflux from mitochondria – biochemical, purified mitochondria (AID 1603); details: stronger effect = lower value;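 note: mouse liver mitochondria challenged with calcium chloride; signal normalized to the plate average as 100%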
# [5] = polyglutamine aggregate formation blockers (AID 1604); details: polyglutamine-induced protein aggregation inhibition assay; stronger effect = higher value; tested at 2.5 µM
# [6] = glutamate transport activators, MN-1 cells, MN-1 cell line (AID 1612); details: MN-1 motor neuron cells, stronger effect = higher value;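 note: tested at 1 µM final; 0% = mean of DMSO vehicle wells on each plate; positive means more glutamate uptake than control and negative means less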
# [7] = GFP-Q80 aggregate reduction, neuronal-like cells, cell-based, NGF-treated PC12, GFPQ80 (AID 1614); details: PC12 NGF-treated GFP-polyQ80 inclusion reduction;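 note: lower means fewer inclusions and 0 means no inclusions at all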
# [8] = 75Q-TubH aggregate inhibition, S. cerevisiae, yeast (AID 1616); details: S. cerevisiae 75Q-TubH polyglutamine aggregation suppression; stronger effect = higher value
# [9] = compounds altering viability of human ES cells (AID 493140); details: human embryonic stem cell survival screen; stronger effect = higher value;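 note: cells exposed to compounds for four days before counting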
# [10] = molecular target: Mitogen-activated protein kinase 7 (Homo sapiens) (UniProt Q13164); assay: Gal4-ERK5 driven luciferase induction – cell-based, HTS, primary screen (AID 1508626;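 active = luciferase signal above three times the same-plate solvent-only control wells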;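 note: luciferase driven by Gal4-ERK5 fusion binding five Gal4 sites before minimal TATA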); details: HeLa Gal4-ERK5 transactivation, 18 h, at 5 µM, stronger effect = higher value
# [11] = glutamate excitotoxicity neuroprotectants – cell-based, TUNEL DNA degradation staining, MNGlu (AID 1594); details: motor neurons, glutamate-induced death, at 1 µM, stronger effect = higher value
# [12] = galactose survival enhancers in mitochondrial complex I cybrids – cell-based, galactose medium, ATP luminescence, primary screen (AID 1645843;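 active = z-score of at least 1.8 in each of two replicates, scored against plate mean and spread of sample wells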;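 note: positive z means more ATP and so rescue of galactose-driven cybrid death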); details: complex I mutant cybrid cells, 72 h, stronger effect = higher value
# [13] = rescue of PC12 cells from polyQ htt toxicity – LDH release (AID 1610); details: PC12 mutant huntingtin toxicity, final LDH at 4 uM, stronger effect = lower value
# [14] = molecular target: Huntingtin (Homo sapiens) (UniProt P42858); assay: mutant huntingtin aggregation blockers – QA1, dose response (AID 1584); details: in vitro mutant huntingtin aggregation assay; confirmation test; at 10 µM; stronger effect = lower value
# Chain of Huntingtin (Homo sapiens) (P42858 whole entry, looked up): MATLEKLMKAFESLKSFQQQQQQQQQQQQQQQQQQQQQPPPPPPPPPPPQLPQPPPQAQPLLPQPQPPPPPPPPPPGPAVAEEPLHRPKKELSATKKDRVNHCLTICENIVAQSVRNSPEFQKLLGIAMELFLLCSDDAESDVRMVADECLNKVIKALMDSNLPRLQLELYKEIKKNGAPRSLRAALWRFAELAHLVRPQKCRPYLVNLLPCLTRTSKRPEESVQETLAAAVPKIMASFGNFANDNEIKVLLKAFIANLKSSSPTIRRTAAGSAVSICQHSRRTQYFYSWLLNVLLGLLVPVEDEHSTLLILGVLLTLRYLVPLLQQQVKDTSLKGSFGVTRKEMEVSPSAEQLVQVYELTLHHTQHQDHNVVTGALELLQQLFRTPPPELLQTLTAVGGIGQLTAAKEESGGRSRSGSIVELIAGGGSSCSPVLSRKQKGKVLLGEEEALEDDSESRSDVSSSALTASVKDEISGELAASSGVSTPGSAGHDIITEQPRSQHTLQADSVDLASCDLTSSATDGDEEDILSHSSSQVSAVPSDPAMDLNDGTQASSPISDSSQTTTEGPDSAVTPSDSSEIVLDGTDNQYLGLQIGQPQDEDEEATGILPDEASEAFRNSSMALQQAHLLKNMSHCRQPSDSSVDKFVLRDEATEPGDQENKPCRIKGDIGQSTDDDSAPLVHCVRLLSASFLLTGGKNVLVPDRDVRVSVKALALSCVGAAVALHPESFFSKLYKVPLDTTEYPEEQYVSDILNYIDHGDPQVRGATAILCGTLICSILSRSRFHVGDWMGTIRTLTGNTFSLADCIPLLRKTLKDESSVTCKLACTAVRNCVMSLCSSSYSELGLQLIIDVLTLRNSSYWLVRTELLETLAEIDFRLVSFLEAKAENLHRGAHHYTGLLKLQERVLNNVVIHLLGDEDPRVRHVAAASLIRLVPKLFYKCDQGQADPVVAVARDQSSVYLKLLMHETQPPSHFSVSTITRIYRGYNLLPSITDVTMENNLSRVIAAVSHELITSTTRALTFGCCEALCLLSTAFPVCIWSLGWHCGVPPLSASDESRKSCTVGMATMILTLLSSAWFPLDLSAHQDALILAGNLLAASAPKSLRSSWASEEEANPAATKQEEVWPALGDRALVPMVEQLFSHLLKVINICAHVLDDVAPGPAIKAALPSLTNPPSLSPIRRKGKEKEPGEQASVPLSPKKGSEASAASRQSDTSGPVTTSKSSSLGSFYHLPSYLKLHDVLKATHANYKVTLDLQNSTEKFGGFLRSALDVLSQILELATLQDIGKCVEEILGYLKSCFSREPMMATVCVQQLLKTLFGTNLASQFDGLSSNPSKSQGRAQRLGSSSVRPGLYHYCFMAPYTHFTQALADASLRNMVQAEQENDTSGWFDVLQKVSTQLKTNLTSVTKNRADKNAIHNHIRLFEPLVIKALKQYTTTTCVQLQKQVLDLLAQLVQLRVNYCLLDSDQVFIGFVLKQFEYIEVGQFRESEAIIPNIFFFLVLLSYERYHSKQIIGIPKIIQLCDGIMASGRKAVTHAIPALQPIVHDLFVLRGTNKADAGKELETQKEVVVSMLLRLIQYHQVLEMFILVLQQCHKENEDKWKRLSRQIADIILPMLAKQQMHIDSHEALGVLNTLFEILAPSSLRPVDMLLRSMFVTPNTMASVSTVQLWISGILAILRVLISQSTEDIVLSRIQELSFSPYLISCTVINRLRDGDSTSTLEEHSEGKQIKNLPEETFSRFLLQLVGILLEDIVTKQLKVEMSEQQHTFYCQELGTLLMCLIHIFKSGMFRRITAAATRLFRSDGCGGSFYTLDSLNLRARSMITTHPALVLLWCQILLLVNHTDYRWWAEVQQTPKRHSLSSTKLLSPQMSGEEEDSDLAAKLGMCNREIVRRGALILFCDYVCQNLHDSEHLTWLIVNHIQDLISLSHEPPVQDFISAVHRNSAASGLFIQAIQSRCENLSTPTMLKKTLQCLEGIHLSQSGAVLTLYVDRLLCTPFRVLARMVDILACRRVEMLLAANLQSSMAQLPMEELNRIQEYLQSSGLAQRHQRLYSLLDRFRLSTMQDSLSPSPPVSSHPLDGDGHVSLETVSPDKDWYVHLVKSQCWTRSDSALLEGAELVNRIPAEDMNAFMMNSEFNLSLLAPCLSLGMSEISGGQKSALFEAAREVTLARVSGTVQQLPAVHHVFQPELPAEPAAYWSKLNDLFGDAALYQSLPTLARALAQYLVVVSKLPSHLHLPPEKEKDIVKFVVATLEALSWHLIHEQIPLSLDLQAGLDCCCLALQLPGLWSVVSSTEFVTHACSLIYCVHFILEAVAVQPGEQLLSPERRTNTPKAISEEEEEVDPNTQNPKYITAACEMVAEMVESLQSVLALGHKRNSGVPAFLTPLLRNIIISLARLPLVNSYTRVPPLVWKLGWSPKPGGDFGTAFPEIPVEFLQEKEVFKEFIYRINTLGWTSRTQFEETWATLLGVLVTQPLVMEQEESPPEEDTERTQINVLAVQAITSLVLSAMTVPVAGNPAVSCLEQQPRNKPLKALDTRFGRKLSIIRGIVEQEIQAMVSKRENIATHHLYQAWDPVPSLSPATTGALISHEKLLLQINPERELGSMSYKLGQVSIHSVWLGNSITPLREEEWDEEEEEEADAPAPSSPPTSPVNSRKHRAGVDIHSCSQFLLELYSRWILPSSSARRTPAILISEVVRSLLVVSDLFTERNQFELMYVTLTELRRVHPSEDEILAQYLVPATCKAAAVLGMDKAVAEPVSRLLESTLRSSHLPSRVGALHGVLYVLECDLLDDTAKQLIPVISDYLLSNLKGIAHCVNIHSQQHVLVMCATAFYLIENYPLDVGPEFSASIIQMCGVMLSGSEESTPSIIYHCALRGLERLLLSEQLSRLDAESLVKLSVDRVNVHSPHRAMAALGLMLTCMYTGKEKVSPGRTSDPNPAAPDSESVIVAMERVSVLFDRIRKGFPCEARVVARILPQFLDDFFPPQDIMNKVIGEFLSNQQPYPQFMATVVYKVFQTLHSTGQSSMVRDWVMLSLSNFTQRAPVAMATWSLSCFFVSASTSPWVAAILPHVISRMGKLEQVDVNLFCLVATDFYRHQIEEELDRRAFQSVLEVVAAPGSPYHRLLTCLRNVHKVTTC
# Chain of Mitogen-activated protein kinase 7 (Homo sapiens) (Q13164 whole entry, looked up, the tested form may be a part): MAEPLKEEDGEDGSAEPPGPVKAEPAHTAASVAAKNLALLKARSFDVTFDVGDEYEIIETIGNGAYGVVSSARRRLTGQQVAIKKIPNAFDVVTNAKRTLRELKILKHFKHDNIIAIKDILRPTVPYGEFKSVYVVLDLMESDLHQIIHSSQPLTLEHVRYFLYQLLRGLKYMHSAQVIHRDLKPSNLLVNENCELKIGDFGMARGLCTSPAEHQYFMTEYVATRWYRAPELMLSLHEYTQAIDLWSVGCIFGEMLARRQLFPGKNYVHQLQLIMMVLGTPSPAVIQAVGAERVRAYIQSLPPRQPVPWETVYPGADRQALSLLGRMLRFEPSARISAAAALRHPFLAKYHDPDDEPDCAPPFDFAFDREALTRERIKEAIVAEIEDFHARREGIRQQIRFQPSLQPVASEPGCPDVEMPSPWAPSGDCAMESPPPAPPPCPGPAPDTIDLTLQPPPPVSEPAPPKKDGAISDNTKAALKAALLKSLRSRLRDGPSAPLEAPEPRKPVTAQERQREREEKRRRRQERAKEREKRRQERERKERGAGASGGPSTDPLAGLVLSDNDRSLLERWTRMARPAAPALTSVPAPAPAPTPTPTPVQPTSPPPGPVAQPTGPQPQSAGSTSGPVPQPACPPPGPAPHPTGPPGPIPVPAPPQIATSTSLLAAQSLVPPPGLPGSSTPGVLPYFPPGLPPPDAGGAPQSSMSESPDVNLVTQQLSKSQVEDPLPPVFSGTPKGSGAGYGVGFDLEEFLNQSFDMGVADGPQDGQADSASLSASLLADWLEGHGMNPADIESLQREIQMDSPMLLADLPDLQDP
compound,measurement,setting,value
CNC(C)Cc1ccccc1 (configuration not stated),inhibition,[1],4.94%
same,score,[2],1.26
same,rescue above control,[3],3.06
same,cytochrome c release ratio,[4],0.97
same,inhibition of aggregation,[5],-0.68%
same,glutamate uptake change,[6],6.37%
same,inclusion score,[7],2
same,aggregation suppression score,[8],1.49
CC1CC[C@@]2(NC1)OC1CC3C4CC=C5CC(O)CCC5(C)C4CCC3(C)C1[C@@H]2C (some centres not stated),inhibition,[1],0.23%
same,score,[2],1.05
same,rescue above control,[3],-8.79
same,cytochrome c release ratio,[4],1.04
same,inhibition of aggregation,[5],64.7%
same,glutamate uptake change,[6],-2.74%
same,inclusion score,[7],2
same,aggregation suppression score,[8],0.556
COc1cc(CCN)cc(OC)c1OC,inhibition,[1],8.49%
same,score,[2],1.47
same,rescue above control,[3],-5.41
same,cytochrome c release ratio,[4],0.91
same,inhibition of aggregation,[5],22.4%
same,glutamate uptake change,[6],-3.12%
same,inclusion score,[7],2
same,aggregation suppression score,[8],1.23
COC(=O)C1C(OC(=O)c2ccccc2)CC2CCC1N2C (configuration not stated),inhibition,[1],-2.13%
same,score,[2],1.1
same,rescue above control,[3],-9
same,cytochrome c release ratio,[4],0.85
same,inhibition of aggregation,[5],32%
same,glutamate uptake change,[6],-26.1%
same,inclusion score,[7],2
same,aggregation suppression score,[8],1.26
O=c1ccc2cc(O[C@@H]3OC(CO)[C@@H](O)[C@@H](O)C3O)c(O)cc2o1 (some centres not stated),survival,[9],4.42 (inactive)
same,luciferase signal,[10],48 AU (inactive)
O=C1CN=C(c2ccccc2)c2cc(Cl)ccc2N1,inhibition,[1],6.42%
same,score,[2],1.16
same,protection,[11],38% (active)
same,rescue above control,[3],2.8
same,cytochrome c release ratio,[4],0.98
same,inhibition of aggregation,[5],2.04%
same,glutamate uptake change,[6],-20.9%
same,inclusion score,[7],2
same,aggregation suppression score,[8],1.12
CN1C(=O)C(O)N=C(c2ccccc2)c2cc(Cl)ccc21 (configuration not stated),inhibition,[1],-6.64%
same,score,[2],1.21
same,rescue above control,[3],0.82
same,cytochrome c release ratio,[4],0.99
same,inhibition of aggregation,[5],8.84%
same,glutamate uptake change,[6],4.66%
same,inclusion score,[7],2
same,aggregation suppression score,[8],1.05
CCN1CCCC(N2CCN3CCCC3C2)C1 (configuration not stated),z-score,[12],-0.225 (inactive)
CC(N)Cc1ccc2c(c1)OCO2 (configuration not stated),inhibition,[1],-14.9%
same,score,[2],1.01
same,rescue above control,[3],-3.14
same,cytochrome c release ratio,[4],1
same,inhibition of aggregation,[5],21.1%
same,glutamate uptake change,[6],-7.15%
same,inclusion score,[7],2
same,aggregation suppression score,[8],1.15
CCCCCc1cc(O)c2c(c1)OC(C)(C)C1CC=C(C)CC21 (configuration not stated),inhibition,[1],13.2%
same,score,[2],-0.66
same,rescue above control,[3],-4.34
same,cytochrome c release ratio,[4],1.71
same,inhibition of aggregation,[5],42.9%
same,normalised LDH release,[13],0.999
same,glutamate uptake change,[6],-49.9%
same,aggregation suppression score,[8],0.105
C[C@@]1(C(=O)O)CC[C@]2(C)CC[C@]3(C)C4=CC=C5C=C(O)C(=O)C=C5[C@]4(C)CC[C@@]3(C)[C@@H]2C1,aggregation ratio,[14],0.487
same,score,[2],1.77
same,cytochrome c release ratio,[4],3.7
same,inhibition of aggregation,[5],11.8%
same,normalised LDH release,[13],0.996
same,glutamate uptake change,[6],-13.4%
same,aggregation suppression score,[8],1.23
CNC(C)Cc1ccc2c(c1)OCO2 (configuration not stated),inhibition,[1],-3.07%
same,score,[2],0.95
same,rescue above control,[3],-0.64
same,cytochrome c release ratio,[4],0.84
same,inhibition of aggregation,[5],0.68%
same,glutamate uptake change,[6],-3.54%
same,inclusion score,[7],2
same,aggregation suppression score,[8],1.38
COC12CC[C@@]3(C[C@@H]1C(C)(O)C(C)(C)C)[C@H]1Cc4ccc(O)c5c4[C@@]3(CCN1CC1CC1)[C@H]2O5 (some centres not stated),inhibition,[1],26.4%
same,score,[2],1.52
same,rescue above control,[3],5.39
same,cytochrome c release ratio,[4],1.25
same,inhibition of aggregation,[5],-0.68%
same,normalised LDH release,[13],1.01
same,glutamate uptake change,[6],-3.06%
same,aggregation suppression score,[8],1.02
CC1(C)C(C(=O)N2CCC(n3cc(C4CC4)nn3)CC2)C1(C)C,z-score,[12],-0.525 (inactive)
CN1CC[C@]23c4c5ccc(O)c4O[C@H]2C(=O)CCC3[C@H]1C5 (some centres not stated),inhibition,[1],7.55%
same,score,[2],1.13
same,rescue above control,[3],-11.3
same,cytochrome c release ratio,[4],1.11
same,inhibition of aggregation,[5],-0.68%
same,glutamate uptake change,[6],20.7%
same,inclusion score,[7],2
same,aggregation suppression score,[8],1.27
CCCCCc1cc(O)c2c(c1)OC(C)(C)C1CCC(C)=CC21 (configuration not stated),inhibition,[1],5.35%
same,score,[2],-0.54
same,rescue above control,[3],-0.11
same,cytochrome c release ratio,[4],2.94
same,inhibition of aggregation,[5],34.7%
same,normalised LDH release,[13],0.893
same,glutamate uptake change,[6],-3.83%
same,aggregation suppression score,[8],0.291
COc1ccc2c3c1O[C@H]1[C@@H](O)C=CC4[C@@H](C2)N(C)CC[C@@]341 (some centres not stated),inhibition,[1],-19%
same,score,[2],1.17
same,rescue above control,[3],2.82
same,cytochrome c release ratio,[4],0.92
same,inhibition of aggregation,[5],61.9%
same,glutamate uptake change,[6],-22%
same,inclusion score,[7],2
same,aggregation suppression score,[8],1.22
NCCC(O)C(=O)N[C@@H]1C[C@H](N)[C@@H](O[C@H]2O[C@H](CN)[C@@H](O)[C@H](O)[C@H]2N)[C@H](OC2O[C@H](CO)[C@H](O)[C@H]2O)[C@H]1O (some centres not stated),inhibition,[1],5.62%
same,score,[2],1.4
same,rescue above control,[3],9.62
same,cytochrome c release ratio,[4],1.37
same,inhibition of aggregation,[5],83.3%
same,glutamate uptake change,[6],13.4%
same,inclusion score,[7],2
same,aggregation suppression score,[8],1.55
CCC(=O)C(CC(C)N(C)C)(c1ccccc1)c1ccccc1 (configuration not stated),inhibition,[1],-9.47%
same,score,[2],1.06
same,rescue above control,[3],0.15
same,cytochrome c release ratio,[4],0.89
same,inhibition of aggregation,[5],21.1%
same,glutamate uptake change,[6],7.77%
same,inclusion score,[7],2
same,aggregation suppression score,[8],0.899
